The whole screen tested about 350,000 compounds, of which about 31,000 (8.9%) were called active. Inconclusive results (about 15%) are left out. For the sample, actives were picked, then their nearest neighbours and some compounds at random. Values without a mark were called inactive. Calls come from the whole dose curve; as a rule, active = well fitted inhibition curve with a large enough effect; inconclusive = small, poorly fitted or top-dose-only effect; inactive = no such curve, though single readings can be large or run the other way.
biological target: Histone-lysine N-methyltransferase EHMT2 (Homo sapiens) (UniProt Q96KQ7); test: qHTS Assay for Inhibitors of Histone Lysine Methyltransferase G9a; settings: G9a H3K9 monomethylation, AlphaScreen, 2 h; series mostly up to 59 µM; activity, negative = inhibition: at the top concentration; note: nearly all actives have a fitted effect of over 75% in size
Sequence (Q96KQ7 913-1193 limits assumed): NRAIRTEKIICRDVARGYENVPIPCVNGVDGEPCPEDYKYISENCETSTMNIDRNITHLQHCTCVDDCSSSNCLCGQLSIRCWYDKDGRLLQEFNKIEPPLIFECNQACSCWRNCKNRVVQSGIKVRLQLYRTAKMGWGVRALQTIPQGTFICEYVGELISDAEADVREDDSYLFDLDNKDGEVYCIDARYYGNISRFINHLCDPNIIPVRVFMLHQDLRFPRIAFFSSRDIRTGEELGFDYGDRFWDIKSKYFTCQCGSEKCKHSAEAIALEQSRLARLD
From the text: Methylated lysines, on the N-terminal tails of histone proteins serve as epigenetic markers to recruit factors that can then modify local chromatin structure to lead to functional consequences. G9a and other members of the SUV39 family of the SET domain-containing superfamily of histone lysine methyltransferases (HMT) have been identified to specifically methylate Lys9 of histone H3 (H3K9). G9a catalyzes the mono- and di-methylation of H3K9 in mammalian euchromatic regions, where the resulting H3K9me2 is indicative of transcriptional repression. […] The inhibition of G9a will result in transcriptional activation and work synergistically with DNA methyltransferase and histone deacetylase inhibitors, to kill cancer cells. This qHTS assay for identification of G9a inhibitors is a chemiluminescence based AlphaScreen (PerkinElmer). Methylation of biotinylated-histone peptide is measured through specific antibody-based detection, in conjunction with streptavidin-coated donor and anti-IgG antibody-coated acceptor beads. The method is particularly well suited for detection of inhibitors acting by the desired histone peptide competitive mechanism and is applicable to testing other HMTs. Although AlphaScreen has significant advantages with its utility in a variety of epigenetic target assays, the primary screening data provided in this deposition should be used with caution due to the prevalence of screening artifacts. An AlphaScreen counterscreen is highly recommended to be run against any putative actives to eliminate non specific artifacts. Alternatively, one can use other AlphaScreen assays in PubChem to filter out promiscuous hits. Quinn et al. A chemiluminescence-based method for identification of histone lysine methyltransferase inhibitors. Mol Biosyst 6(5): 782-8. 2010. PMID: 20567762 [2] Baell,Holloway. New substructure filters for removal of pan assay interference compounds (PAINS) from screening libraries and for their exclusion in bioassays. J Med Chem. 53(7):2719-40. 2010. PMID: 20131845 NIH Molecular Libraries Probe Production Network [MLPCN] NIH Chemical Genomics Center [NCGC] Structural Genomics Consortium (SGC) NIH Grant: 5U54 MH084681-02
To each well of a 1,536w plate, 2ul of HMT enzyme (final 20nM) were added, using a nanoliter dispenser. The G9a- and GLP-inhibitor BIX-01294 (CID: 25150857) are used as an intraplate control, with a 16-point titration in duplicate. A Kalypsys pin-tool transferred 23nl of library compound solution in DMSO to each well. Following a 15 min incubation of enzyme with compounds at room temperature, 1ul mixture of b-H3K9 peptide substrate (final 500nM) and SAM cofactor (final 20uM) were added. Reactions were allowed to proceed at room temperature for 2 hours. Methylated b-H3K9 peptide product was detected with 0.5 ug/mL rabbit polyclonal anti-monomethyl histone H3K9 antibody (Abcam Inc., Cambridge, MA) and 20 ug/mL each streptavidin-coated donor and anti-rabbit IgG acceptor AlphaScreen beads. Antibody and beads were added in a 1ul dispense, for a final volume of 4ul, and plates were incubated, protected from the light, for 10 min at room temperature. Microplates were then read on an EnVision multilabel plate reader using the 1,536 plate HTS AlphaScreen aperture (excitation time 80 ms, measurement time 240 ms).
% is set by controls: 0 for no effect and ±100 for the full control effect; potency is the fitted concentration of half-maximal effect.

SMILES	Potency	activity, negative = inhibition
O=C(COc1ccc(Cl)cc1)NCCS(=O)(=O)N1CCN(c2ccc(F)cc2)CC1		-10.7% [at 102 µM]
COc1ccc(CN2CCC(n3nccc3NC(=O)CCCc3ccccc3)CC2)cc1C		24.6% [at 102 µM]
CCCCN(CC)CCCNC(=O)c1nn(C)c2c1CSc1ccccc1-2		-31.4%
CCOc1cccc2cc(-c3cn4c(n3)sc3cc(C)ccc34)c(=O)oc12		-3.75%
COc1ccc(C(=O)Nc2nonc2-c2ccc(OC)c(OC)c2)cc1Cl		1.07%
COc1ccccc1C(CNC(=O)c1cccc(S(=O)(=O)Nc2ccc(F)cc2)c1)N(C)C (centres undefined)		17.4% [at 12.7 µM]
CCc1cc(=O)oc2c(C)c(OCC(=O)NCCN3CCOCC3)ccc12		-1.68% [at 102 µM]
COc1ccc(OCC(=O)Nc2cc(C)c(Cl)cc2OC)c([N+](=O)[O-])c1		-4.05%
CC/C(O)=N\S(=O)(=O)c1ccc(N=NN(C)C)cc1		-8.72%
COc1cnc(-c2ccccn2)nc1Oc1ccc(C(C)(C)C)cc1		16.9% [at 102 µM]
CN(c1ccccc1)S(=O)(=O)c1cccc(NC(=O)Cc2ccc(Cl)cc2)c1		-10.8% [at 12.7 µM]
O=[N+]([O-])c1cccc(S(=O)(=O)N2CCCCCC2)c1		-27.8%
CCCCN1C(=O)/C(=C/C=C2/C=Cc3ccccc3N2CC)SC1=S		7.58% [at 102 µM]
Cc1ccc(CNC(=O)CC(NC(=O)c2ccccc2)c2ccccc2)cc1 (centres undefined)		12.4% [at 12.7 µM]
CCN(CC(=O)Nc1c(F)cccc1F)C(=O)CN1c2cccc3cccc(c23)S1(=O)=O		5.18% [at 0.501 µM]
CC(C)Nc1nnc(SCC(=O)/C=C2\N(C)c3ccccc3C2(C)C)s1		-11.2%
O=C(CCCl)Nc1ccc(S(=O)(=O)NCc2ccco2)cc1		-13%
O=C1OC(/C=C/c2ccccc2)=NC/1=C/c1ccco1		-5.86%
CC1(C)Cc2c(sc(NC(=O)C(=O)N3CCOCC3)c2C#N)CO1	35.5 µM (active)	
O=C(O)CCC(=O)Nc1ccc(N2CCOCC2)cc1		-10.4%
CCOC(=O)CCc1c(C)c2ccc(OCc3nn[nH]n3)c(C)c2oc1=O	50.1 µM (active)	
CC(=O)Nn1cc2c(=O)n(C)c(=O)n(C)c2c1	35.5 µM (active)	
CCCCCC(=O)Nc1ccc(C(=O)N/N=C/c2ccc([N+](=O)[O-])cc2)cc1		6.96% [at 102 µM]
COc1ccccc1CNC(=O)COn1nnc2ccc(S(=O)(=O)N3CCOCC3)cc21		-27.8% [at 102 µM]

SMILES	Potency	activity, negative = inhibition
O=C(Nc1nnc(CCOCCOCCc2nnc(NC(=O)c3ccco3)s2)s1)c1ccco1	14.1 µM (active)	
COc1ccc(Cl)cc1NC(=O)CSc1nc(=O)[nH]c2c1CCCC2		-3.14%
COc1cccc(CNC(=O)CCc2nc(-c3ccc(C)cc3)no2)c1		20.6%
Cc1ccc2cccc(NC(=O)c3ccc(OC(C)C)cc3)c2n1		4.14%
Cc1cc(NS(=O)(=O)c2ccc(NC(=O)c3ccccc3C)cc2)nc(C)n1		2.07%
COc1cc(OC)c(NC(=O)c2nc(-c3ccncc3)no2)cc1Cl		6.69%
Cc1cccc(NC(=O)c2ccc(COc3ccccc3[N+](=O)[O-])o2)n1		-23.8% [at 102 µM]
Cn1c(Cc2csc(N)n2)nnc1SC/C=C/c1ccccc1		12.8% [at 12.7 µM]
CCOc1ccc(NC(=O)CSc2c3c(nc4ccccc24)CCCC3)cc1		7.49%
O=C(NCc1ccccn1)c1c(O)c2c([nH]c1=O)CCCC2		13.7%
COc1ccc(-c2ccc(CNCCCN3CCOCC3)o2)cc1Cl	50.1 µM (active)	
O=[N+]([O-])c1cc([N+](=O)[O-])c(Oc2cc(F)cc(F)c2F)cc1NN1CCCCC1	15.8 µM (active)	
CCc1ccc(NC2Nc3cc(C)nn3S2)cc1 (centres undefined)	1 µM (active)	
CCOc1ccc(NS(=O)(=O)c2ccc(C(=O)NC3CCN(Cc4ccccc4)CC3)cc2)cc1		17.4% [at 2.33 µM]
CCOc1ccccc1NC(=O)c1ccc2c(c1)CCN2S(=O)(=O)c1ccc(C)cc1		4.28%
O=C(Nc1cccc(-c2cccc(Cl)c2)c1)C1CCN(C2CCC2)CC1		-4.3% [at 0.0925 µM]
O=C(NCCNc1ccccc1[N+](=O)[O-])c1ccccc1F		2.67%
O=C(Nc1ccccc1)O/N=C1\CCCCC1c1ccc([N+](=O)[O-])cc1[N+](=O)[O-] (centres undefined)		8.25% [at 102 µM]
COc1ccc(/C=N\NC(=O)c2sc(N)nc2C)cc1OC		63.3%
COC(=O)c1ccc(CSc2ccc3nnc(-c4ccccc4)n3n2)o1		-17.6%
CC(Cc1ccccc1)C(=O)N(C)Cc1ccccc1 (centres undefined)		-4.83% [at 102 µM]
CC(OC(=O)/C=C/c1ccccc1)C(=O)NC1CCCCC1C (centres undefined)		27.1% [at 12.7 µM]
Cc1cccc(CSc2nc3ccncc3n2CC(=O)N(C)C2CCCCC2)c1		-1.35%
COc1ccc(NC(=O)CSc2nc3ccccc3c(=O)n2C)cc1		7.85% [at 0.501 µM]

SMILES	Potency	activity, negative = inhibition
NC(=O)C(=O)N/N=C/c1ccc([N+](=O)[O-])o1		26.4%
Cc1ccc(Cn2c(CNC(=O)Cc3cccc(C)c3)nc3cccnc32)cc1		5.94%
CCOc1ccc(Nc2c(S(=O)(=O)c3ccccc3)cnc3ccccc23)cc1		-6.1%
Oc1ccc2nc(Cc3ccccc3)[nH]c2c1		-45.3% [at 12.7 µM]
CCOC(=O)C1CCCN(C(=O)Cn2ncc3c(C)n(Cc4ccc(F)cc4)c(C)c3c2=O)C1 (centres undefined)		13%
C=CC(=O)c1ccc2ccccc2c1	1.26 µM (active)	
CCOc1ccc(S(=O)(=O)NCCC(=O)NCC(C)(C)N2CCOCC2)cc1		14% [at 0.501 µM]
COC(=O)c1cc(C(=O)OC)cc(N2C(=O)CC(N3CCN(c4ccccc4)CC3)C2=O)c1 (centres undefined)	15.8 µM (active)	
Cc1noc(NS(=O)(=O)c2ccc(NC(=O)c3oc4ccc(F)cc4c3C)cc2)c1C		-20.8% [at 102 µM]
CC(C)C(=O)OCC(=O)Nc1ccc2c(c1)CCC2		-28.4%
O=C(NC(=O)N1CCOCC1)c1ccccc1		-4.57%
COc1cccc(C(=O)Nc2nnc(S(=O)(=O)N3CCCCC3)s2)c1		-15.3% [at 102 µM]
CC(C)c1cc(C(=O)N/N=C/C(Br)=C/c2ccccc2)n[nH]1		-9.73% [at 102 µM]
Cc1nn(C(=O)c2ccoc2C)c(N)c1-c1ccccc1	31.6 µM (active)	
CCOC(=O)c1c(NC(=O)C2CC=CCC2C(=O)O)sc(C)c1CC (centres undefined)		-8.47% [at 102 µM]
Cc1cccc(-n2c(Cc3cc(=O)[nH]c(=O)[nH]3)nnc2SCC(=O)Nc2cccc(C(F)(F)F)c2)c1		15.1% [at 102 µM]
O=C(CN1C(=O)c2cccc3cccc(c23)C1=O)N1CCCCC1	inactive	
Cc1ccc(C2=NN(C(=O)COc3ncnc4ccccc34)C(c3ccco3)C2)cc1 (centres undefined)		10.3% [at 102 µM]
CCN(CC(=O)Nc1ccc(OC)cc1)C(=O)c1ccc(=O)n(Cc2ccccc2)n1		25%
Cc1nc(SCC(=O)Nc2ccc(C(=O)O)cc2)n[nH]1		6.19%
N#Cc1nc(Cc2cccc3ccccc23)oc1NCc1ccc2c(c1)OCO2	10 µM (active)	
C[C@@H](C(=O)Nc1ccc2ccccc2c1)[C@@H]1C[C@@]1(C)[C@@H](NC(=O)c1cccnc1)c1ccccc1	50.1 µM (active)	
Cc1ccc2nc(-c3ccc(O)cc3)c(Nc3ccc4c(c3)OCO4)n2c1	3.55 µM (active)	
COc1cccc(NC(=O)N2CCN(C(=O)c3nsc4ccccc34)CC2)c1		4.87%

SMILES	Potency	activity, negative = inhibition
COc1ccccc1N1CCN(Cc2ccc(OC)c3ccccc23)CC1	8.91 µM (active)	
CNC(=S)Nc1ccc([N+](=O)[O-])cc1	56.2 µM (active)	
Cc1cccc(C)c1NC(=O)C1(C)c2cccc[n+]2CC(=O)N1Cc1cccs1 (centres undefined)	14.1 µM (active)	
Cc1cccc(-n2ncc(C(=O)N3CCN(c4ccc(Cl)cc4)CC3)c2C2CCN(C(=O)OC(C)(C)C)CC2)c1		-31.9%
Cc1cccc(C(CC(=O)NCC2(c3ccccc3)CCCC2)c2ccccc2)c1O (centres undefined)		1.08%
CCCCN(C)C(=O)C1CCN(Cc2ccccn2)CC1	5.62 µM (active)	
Cc1ccc(Cl)cc1NC(=O)CCS(=O)(=O)c1ccc(Br)s1		-47.7%
COC(=O)c1sc(N2CCN(Cc3ccccc3)CC2)nc1N		-23.6% [at 102 µM]
Cc1ccc(CNC(=O)COc2ccc3c(c2)CCC3)cc1		26.7%
O=C(c1cc2ccccc2o1)N1CCN(S(=O)(=O)c2ccc(Cl)s2)CC1		0.973% [at 2.33 µM]
CC(=O)c1c(C)n(-c2ccc(N(C)C)cc2)c2ccc(OCC(N)=O)cc12	50.1 µM (active)	
Cc1oc2ncnc(N3CCOCC3)c2c1C(=O)NCCc1ccccc1		-7.19%
O=C(CNS(=O)(=O)c1ccc2ccccc2c1)Nc1ccc(F)c(F)c1F		2.41% [at 12.7 µM]
COc1cccc(OC)c1C(=O)N1CCN(Cc2cccnc2)CC1	7.08 µM (active)	
Cc1cc(C)c2oc(C(=O)Nc3ccc(S(=O)(=O)N4CCCCCC4)cc3)cc(=O)c2c1		-2.18%
O=C1c2ccccc2C(=O)N1CCC#Cc1ccc2cc(C3(O)CCCCC3)oc(=O)c2c1		1.05% [at 0.501 µM]
CCCc1[nH]nc2c1C(c1c(C)nn(-c3ccccc3)c1Cl)C(C#N)=C(N)O2 (centres undefined)		-26.6% [at 12.7 µM]
Cc1cc(C(=O)OCC(=O)N2c3ccccc3NC(=O)C2(C)C)c(C)n1-c1ccccc1		-19.9%
O=C1CCc2cc(S(=O)(=O)Nc3ccc(C(F)(F)F)cc3)cc3c2N1CC3		-22.3% [at 0.501 µM]
CC(=O)Nc1ccc(C(=O)Nc2nc(-c3cc(C)n(Cc4ccccc4)c3C)cs2)cc1		0.836%
CCCCN1C(=O)C(C)=C(C)C1OCCc1ccc(OC)c(OC)c1 (centres undefined)		-12% [at 0.501 µM]
COc1ccc(NC(=O)CCN2C(=O)/C(=C/c3ccc4c(c3)OCO4)SC2=S)cc1		7.02% [at 12.7 µM]
